Screening results from PubChem BioAssay.
ADAM10 inh: human ADAM10 inhibitors, primary screen, biochemical, QFRET, HTS. Disintegrin and metalloproteinase domain-containing protein 10 (Homo sapiens), O14672. recombinant ADAM10, EDANS/DABCYL FRET peptide cleavage, 3 h. inhibition, % at 7 µM. 0.62% of 370,000 active;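 active = inhibition above a per-campaign cutoff equal to the mean of compounds falling between control-based bounds plus 3 SD, cut at about 20% in these data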
ADAM17 inh: ADAM17 inhibitors, primary screen, biochemical, QFRET. 0.83% of 370,000 active. AID 720648, 2013. recombinant ADAM17, EDANS/DABCYL FRET peptide cleavage. inhibition, % at 6.95 µM;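 active = inhibition above the mean of compounds lying between control limits plus 3 SD, set per campaign, cut at about 8.5% in these data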
Target sequence (P78536 215-824 limits assumed): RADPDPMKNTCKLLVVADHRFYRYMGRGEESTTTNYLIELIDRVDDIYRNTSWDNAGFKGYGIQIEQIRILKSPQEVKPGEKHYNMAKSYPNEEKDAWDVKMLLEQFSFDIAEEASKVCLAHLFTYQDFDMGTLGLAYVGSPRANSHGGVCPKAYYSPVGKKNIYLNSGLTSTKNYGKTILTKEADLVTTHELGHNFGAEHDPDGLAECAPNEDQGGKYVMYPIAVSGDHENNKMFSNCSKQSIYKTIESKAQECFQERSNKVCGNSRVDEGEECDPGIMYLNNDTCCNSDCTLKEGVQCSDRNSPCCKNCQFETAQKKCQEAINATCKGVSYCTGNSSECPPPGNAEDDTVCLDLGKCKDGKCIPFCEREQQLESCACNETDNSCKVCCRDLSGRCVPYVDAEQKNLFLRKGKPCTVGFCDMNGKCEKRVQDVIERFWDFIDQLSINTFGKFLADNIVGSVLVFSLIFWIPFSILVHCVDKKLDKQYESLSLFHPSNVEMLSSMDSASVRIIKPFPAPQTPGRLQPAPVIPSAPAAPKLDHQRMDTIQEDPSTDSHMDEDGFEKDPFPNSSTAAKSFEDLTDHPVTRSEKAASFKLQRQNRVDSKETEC
sPLA2-III inh: human group III sPLA2 inhibitors, primary screen, biochemical, QFRET, BODIPY PC-A2 liposome substrate; QFRET BODIPY PC-A2 liposome hydrolysis, fluorescence; inhibition, % at 12.2 µM; 0.56% of 370,000 active;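 active = inhibition above mean plus 3 SD of compounds lying within the high and low control bounds, cut at about 19% in these data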
NRP1-CendR mod: modulators of CendR peptide binding to NRP-1, primary screen, biochemical, fluorescence polarization, uHTS | Neuropilin-1 (Homo sapiens), O14786 | FAM-RPARPAR peptide binding to NRP-1 | inhibition, % at 25 µM | 0.85% of 360,000 active;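 active = inhibition or corrected inhibition above about 18%, plus a signal ratio from 0.5 to 1.5, limit read from the data, passing the limit was not always enough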
KLK7 zymogen act: proKLK7 zymogen activators, primary screen, biochemical, fluorescence intensity; Kallikrein-7 (Homo sapiens), P49862; purified proKLK7, EDANS-DABCYL substrate fluorescence; 100% is mature enzyme control, 0% vehicle; activation, % at 7 µM; 0.9% of 370,000 active; AID 652039, 2013;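 active = activation above the mean of all tested compounds plus 3 SD, computed per campaign excluding outliers beyond control limits, cut at about 13% in these data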
KLK7 act conf: proKLK7 zymogen activators, confirmation, biochemical, fluorescence intensity, triplicate; purified proKLK7, EDANS-DABCYL substrate fluorescence; scaled: vehicle 0, mature enzyme 100; 68% of 3,200 active; activation, % at 7 µM; shares compounds with KLK7 zymogen act;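 active = activation, as change over the incubation, above the mean of all tested compounds plus 3 SD, cut at about 13% in these data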
EDANS-DABCYL int: EDANS-DABCYL substrate optical interference, artefact control for kallikrein-7 zymogen activator project, biochemical, fluorescence intensity, high throughput; 80% of 3,200 active; AID 686952, 2013; shares compounds with KLK7 zymogen act; activation, % at 7 µM; no enzyme, 4 h; solvent 0%, active enzyme control 100%;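 active = activation above the all-compound mean plus 3 SD, ignoring values outside control-based bounds, cut at about 4.8% in these data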;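 also: value is the 4 h activation minus the activation read at time zero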
K7 EDANS ctr: counter-screen for kallikrein-7 activators: EDANS-DABCYL interference, dose response. shares compounds with KLK7 zymogen act. EDANS-DABCYL peptide fluorescence interference, no enzyme. EC50, µM. 20% of 250 active. AID 720493;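 active = compounds that raise the fluorescence signal in this interference counterscreen, with EC50 at or below 10 µM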;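 also: intact quenched peptide substrate alone read at 355 nm excitation and 520 nm emission; signal is fluorescence gain from T0 to T4 after four hours at room temperature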
A number is an active result; n = inactive; x = not tested or not shown. Most compounds without a hit are left out; they make up all but 3.4% or so of the library.

SMILES	ADAM10 inh	ADAM17 inh	sPLA2-III inh	NRP1-CendR mod	KLK7 zymogen act	KLK7 act conf	EDANS-DABCYL int	others
Cc1cc(=O)oc2c(CN(C)Cc3ccccc3)c(O)ccc12	n	n	n	n	75	72	78
CCOc1ccccc1Oc1c(C)oc2c(CN3CCN(CCO)CC3)c(O)ccc2c1=O	n	n	n	n	129.2	68.2	66.0
CCC[C@H]1[C@@H](OC(=O)NCc2ccc(OC)c(OC)c2)CC[C@@]23CCCN2C(=O)CCC[C@@H]13	n	n	n	x	x	x	x
O=C(O)CCC(=O)NN1C(=O)c2ccccc2NC1c1ccc(F)cc1 (stereo not given)	n	n	n	n	17	38	31	K7 EDANS ctr=n
COc1ccccc1NS(=O)(=O)c1cccc(NC(=O)Nc2ccccc2)c1	n	n	n	n	n	x	x
COC[C@H]1O[C@]2(c3ccccc3)CO[C@H]1[C@@H](/C=C/c1ccccc1)C2	n	n	n	x	n	x	x
COC(=O)Cc1nnn2c1[C@H](C)[C@H](c1ccccc1Br)OC[C@@H]2c1ccccc1	n	n	n	x	n	x	x
O=C1NC(c2cccc(C(F)(F)F)c2)c2c(-c3ccccc3)n[nH]c21 (stereo not given)	n	n	n	x	n	x	x
CC(C)OC(=O)CC(=O)CSc1nc2c(cc1C#N)CCCCC2	n	n	n	n	24	80	81
CCCc1cc(=O)oc2c3c(cc(OCC(=O)N[C@@H](C)C(=O)O)c12)OC(C)(C)CC3	n	n	n	n	49.2	70.0	78.5
COc1cc(Cn2c3ccc(NC(=O)CC(C)C(F)(F)F)cc3c(=O)n2C)ccc1F (stereo not given)	n	n	n	n	17.4	n	n
CN(C(=O)C1CCCO1)c1nnc(-c2ccncc2)s1 (stereo not given)	n	n	n	n	130.4	166.7	166.5
CCOCC(=O)NC(=O)N1C[C@H]2CON(C)[C@H]2C[C@H]1c1ccc(OC)cc1	n	n	n	x	n	x	x
CCN(CC)CCN1C(=O)c2ccccc2NC1c1ccc(Br)cc1 (stereo not given)	n	n	n	n	61	n	23
C=CCOC(=O)COc1ccc2c(C)c(C)c(=O)oc2c1	n	n	n	n	15	n	14
CCN(CC)CCN1C(=O)c2ccccc2NC1c1cc(OC)c(OC)c(OC)c1 (stereo not given)	n	n	n	n	99	14	18
OCCNc1c2ccccc2nc2c(F)c(F)c(F)c(F)c12	n	n	n	n	18	19	8.6	K7 EDANS ctr=n
CCCC1(C)Nc2ccccc2-c2nc3ccccc3n21 (stereo not given)	n	n	n	n	63.1	n	7.1
CN(CC#Cc1ccccc1)C(N)=NC(=O)/C=C/c1ccccc1	n	n	n	x	n	x	x
CC(C)=CCCC1=CC[C@H]2[C@@H](C1)C(C(C)C)=CC(=O)[C@@]2(C)O	n	n	n	x	n	x	x
COc1ccc(-c2c(C)c3ccc(O)cc3oc2=O)cc1OC	n	n	n	n	36	69	74
CCOC(=O)N(C)C[C@H]1OCc2cn(nn2)CCCC(=O)N([C@@H](C)CO)C[C@@H]1C	n	n	n	x	n	x	x
Nc1nc2ncccn2c1-c1ccc(F)c(F)c1	n	n	n	n	22	24	19	K7 EDANS ctr=n
CC(c1nc2ccccc2[nH]1)n1c(=O)c(-c2cccs2)nc2ccccc21 (stereo not given)	n	n	n	n	190	22	n	K7 EDANS ctr=7.5
Nc1c(C(=O)Nc2ccccc2)c2nc3ccccc3nc2n1CCCN1CCOCC1	n	n	n	n	n	x	x
SMILES	ADAM10 inh	ADAM17 inh	sPLA2-III inh	NRP1-CendR mod	KLK7 zymogen act	KLK7 act conf	EDANS-DABCYL int	others
CN(C)c1cccc(-c2cnc(N3CCC(C(N)=O)CC3)s2)c1	n	n	n	x	x	x	x
CN(C)c1cccc(/C=C2\CC3(OC(=O)c4cccc(F)c4)CCCN2C3)c1 (stereo not given)	n	n	n	x	n	x	x
Cc1cccn2c(=O)c3cc(C(=O)O)n(C)c3nc12	n	n	n	n	20.6	49.0	48.2
CCn1c(=N)c(C(=O)NC)cc2c(=O)n3cccc(C)c3nc21	n	n	n	n	75.6	67.3	72.9
COC(=O)C1CN(Cc2cn(Cc3ccccc3)nn2)CCS(=O)(=O)N1Cc1ccccc1 (stereo not given)	n	n	n	x	n	x	x
O=C(NCc1ccco1)Nc1ccc2nsnc2c1	n	n	n	n	27.0	26.2	29.0
O=C(Nc1c(-c2ccc(F)c(F)c2)nc2ncccn12)C1CC1	n	n	n	x	18	52	57
CCCN1C(=O)c2ccccc2NC1c1cc(OC)c(OC)c(OC)c1 (stereo not given)	n	n	n	n	16	n	16
CCOC(=O)c1c2ccc(OCC(=O)NN)cc2n2ccccc12	n	n	n	26.4	49.4	n	n
C[C@H]1[C@@H](NC(=O)C2CCCCC2)CC[C@@]23CCCN2C(=O)CCC[C@@H]13	n	n	n	x	x	x	x
CCOC(=O)N1CCN(C(=O)c2ccc3c(c2)N(CC)CCS3)CC1	n	n	n	n	14	x	x
COc1ccc(O)c(C(=O)c2cnn(C(=O)c3cccc(N(C)C)c3)c2)c1	n	n	n	n	50.5	168.3	156.8
O=C(OCC#CCSc1nnc(-c2cccc3ccccc23)o1)c1ccc(OC(F)(F)F)cc1	n	n	n	x	x	x	x
Cn1c2ccccc2c(=O)c2ccc(F)cc21	n	n	n	n	12.7	49.8	43.8
CCc1n[nH]c(=S)n1/N=C/c1cc(OC)cc([N+](=O)[O-])c1O	n	n	n	47	n	x	x
COC(=O)CC#C[C@@H](C)[C@H](NS(=O)(=O)c1ccc(C)cc1)C(C)(C)C	n	n	n	x	n	x	x
COC(=O)C1CN(Cc2cn(Cc3ccccc3)nn2)CCS(=O)(=O)N1Cc1ccc(C)cc1 (stereo not given)	n	n	n	x	n	x	x
COc1ccc2c(c1OC)C(=O)OC2CC(=O)c1ccc2c(c1)OCO2 (stereo not given)	n	n	n	n	17.7	n	11.6
Cc1nc2sc(C#N)c(N)c2c2c1CCCC2	n	n	n	n	15.1	15.0	21.6
CC(=O)N1CCc2c1cccc2S(=O)(=O)NC(CC(C)C)C(=O)Nc1ccc(F)cc1Cl (stereo not given)	n	n	n	x	n	x	x
